LmPK inh – LmPK (Leishmania mexicana) enzyme inhibition; 290,000 compounds, 0.37% hits; purified LmPK, Kinase-Glo ATP luminescence, 1 h; Q27686; Potency, µM (doses to about 57.5 µM), most hits filed as inhibitors
Target sequence (Q27686 whole entry, looked up): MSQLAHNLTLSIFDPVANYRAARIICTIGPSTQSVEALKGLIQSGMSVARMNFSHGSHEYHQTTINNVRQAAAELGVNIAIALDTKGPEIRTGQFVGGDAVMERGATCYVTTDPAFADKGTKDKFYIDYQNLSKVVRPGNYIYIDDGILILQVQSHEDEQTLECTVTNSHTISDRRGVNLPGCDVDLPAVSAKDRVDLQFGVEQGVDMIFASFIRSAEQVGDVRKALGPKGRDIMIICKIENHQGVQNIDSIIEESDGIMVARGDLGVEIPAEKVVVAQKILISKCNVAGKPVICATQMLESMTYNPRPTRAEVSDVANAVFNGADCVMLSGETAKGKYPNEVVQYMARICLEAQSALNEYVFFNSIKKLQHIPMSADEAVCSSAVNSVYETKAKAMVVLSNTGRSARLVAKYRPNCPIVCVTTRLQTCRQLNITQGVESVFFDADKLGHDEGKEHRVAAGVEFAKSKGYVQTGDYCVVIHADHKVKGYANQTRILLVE
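0.1 nM LmPK, 0.5 mM PEP, 0.1 mM ADP; 50 mM imidazole pH 7.2, 7 mM MgCl2, 50 mM KCl; 1 h RT. Kinase-Glo luminescence readout, normalized to no-enzyme (full inhibition) and uninhibited wells.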
Cycloheximide cs – affects cycloheximide protein synthesis inhibition readout, counter-screen | cell reporter, cycloheximide protein synthesis inhibition counterscreen | max response, % | 300,000 compounds, 12% hits | AID 2314; in the data active = max response mostly above about 13%, no sharp cut-off; inactive = mostly below about 14%; also: read at 38.3 µM for the half of the compounds with a filed dose
Shiga toxin inh – blocks Shiga toxin action in Vero cells. AID 2315. inhibition, % at 38.7 µM. Vero cells, Shiga toxin protein synthesis inhibition reporter. 290,000 compounds, 9.2% hits; in the data active = inhibition mostly above about 28%, no sharp cut-off; inactive = mostly below about 43%
Giardia FBPA inh – Giardia lamblia aldolase inhibition. purified Giardia FBPA. Potency, µM (top dose mostly 59.6 µM), most hits filed as inhibitors. 290,000 compounds, 0.71% hits; also: nearly all actives have a fitted effect of over 55% in size
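Giardia FBPA (40 nM reagent) was preincubated 10 min at RT with compound (up to 57.5 uM final), then substrate plus GAPDH/TPI/NAD/arsenate coupling system with diaphorase/resazurin was added; resorufin fluorescence (525/598 nm) was read after 20 min.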
NS1 function inh – inhibitors of influenza NS1 protein function; Potency, µM (top dose mostly 46.1 µM); 270,000 compounds, 0.4% hits; calls by dose curve; also: actives are rising curves; nearly all actives have a fitted effect of over 50% in size
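A cell-based growth assay was used: compounds that relieve NS1-induced slow growth of budding yeast raise OD600. Assay medium was yeast nitrogen base with ammonium sulphate and -URA supplement, pH 6.0, with 2% galactose.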
A number is an active result; [ ] = remark or other dose. Only some compounds are listed: those with a hit (about 14% of all), similar ones and a draw of the others. Unless noted, calls follow the shape of the dose curve; as a rule, active = well fitted curve in the direction sought with a large enough effect; inconclusive = small, poorly fitted or top-dose-only effect, or another doubt; inactive = no such curve, though single readings can be large; an effect the other way counts as inactive or inconclusive.

How did O=C(N/N=C/c1ccccc1[N+](=O)[O-])c1ccc2c(c1)OCCO2 do in these assays?
LmPK inh: inactive; Cycloheximide cs: 33; Shiga toxin inh: 61; Giardia FBPA inh: inactive; NS1 function inh: inactive

How did Cc1c(C)n(Cc2ccccc2)c2ccc(C(=O)OCCN(C)C)cc12 do in these assays?
LmPK inh: inactive; Cycloheximide cs: 29; Shiga toxin inh: inactive; Giardia FBPA inh: inactive; NS1 function inh: inactive

Results for COc1ccc(OCC(=O)Nc2nc3ccc(NC(C)=O)cc3s2)cc1 ?
LmPK inh: inactive; Cycloheximide cs: inactive; Shiga toxin inh: inactive; Giardia FBPA inh: inactive; NS1 function inh: inactive

How did CCOC(=O)c1ccc(S(=O)(=O)NNC(=O)COc2ccccc2C)cc1 do in these assays?
LmPK inh: inactive; Cycloheximide cs: inactive; Shiga toxin inh: inactive; Giardia FBPA inh: inactive; NS1 function inh: inactive

Results for COc1cc(C(=O)O/N=C(\N)c2cccc([N+](=O)[O-])c2)cc(OC)c1OC ?
LmPK inh: inactive; Cycloheximide cs: inactive; Shiga toxin inh: inactive; Giardia FBPA inh: inactive; NS1 function inh: inactive

Results for CCCN1CCN(C(=O)c2ccccc2-c2nc3ccccc3s2)CC1 ?
LmPK inh: inactive; Cycloheximide cs: inactive; Shiga toxin inh: inactive; Giardia FBPA inh: inactive

What do the screens show for `O=C1CC(c2cc(-c3ccccc3)no2)C1`?
LmPK inh: inactive; Cycloheximide cs: 39; Shiga toxin inh: 42; Giardia FBPA inh: inactive; NS1 function inh: inactive

Results for Fc1ccccc1OCCCCSc1ncccn1 ?
LmPK inh: inactive; Cycloheximide cs: 27.4; Shiga toxin inh: inactive; NS1 function inh: inactive

Results for CCN(CC)c1ccc(/C=N/N=C(c2ccccc2)c2ccccc2)c(O)c1 ?
LmPK inh: inactive; Cycloheximide cs: inactive; Shiga toxin inh: inactive; Giardia FBPA inh: inactive; NS1 function inh: inactive

Results for CC(C)CC(=O)Nc1ccc(-c2cn3cccnc3n2)cc1 ?
LmPK inh: inactive; Cycloheximide cs: 29; Shiga toxin inh: 88; Giardia FBPA inh: inactive; NS1 function inh: inactive

How did Fc1cccc(NCc2cn3ccccc3n2)c1 do in these assays?
LmPK inh: inactive; Cycloheximide cs: 51; Shiga toxin inh: 126; Giardia FBPA inh: inactive; NS1 function inh: inactive

Results for COc1cc(NC(=O)Nc2cc(C)on2)cc(OC)c1OC ?
LmPK inh: inactive; Cycloheximide cs: inactive; Shiga toxin inh: inactive; Giardia FBPA inh: inactive; NS1 function inh: inactive

Results for c1ncc(-c2ccoc2)c(NC2CC2)n1 ?
Giardia FBPA inh: inactive

Results for CCOc1ccc(Nc2ccc([N+](=O)[O-])c3nonc23)cc1 ?
LmPK inh: inactive; Cycloheximide cs: 33.5; Shiga toxin inh: 56.1; Giardia FBPA inh: inactive; NS1 function inh: inactive

How did COC(C1CCCCC1)C(C)C(OCc1cccc(Br)c1)C(C)CO (centres undefined) do in these assays?
Giardia FBPA inh: inactive[12.9 µM]

Results for CC1CSc2nc3sc4c(c3c(=O)n21)CCCC4 (centres undefined) ?
LmPK inh: inactive; Cycloheximide cs: 22.1; Shiga toxin inh: inactive; Giardia FBPA inh: inactive; NS1 function inh: inactive

What do the screens show for `CC(=O)c1ccc(N2Cc3ccccc3/C2=N\C(=O)Nc2ccccc2)cc1`?
LmPK inh: inactive; Cycloheximide cs: 28; Shiga toxin inh: inactive; Giardia FBPA inh: inactive; NS1 function inh: inactive

How did Cc1nc2c(C#N)c(-c3ccc(Cl)cc3)ccn2n1 do in these assays?
LmPK inh: inactive; Cycloheximide cs: inactive; Shiga toxin inh: inactive; Giardia FBPA inh: inactive; NS1 function inh: inactive

What do the screens show for `O=C(N/N=C/c1ccc(-n2ccnc2)cc1)c1cccs1`?
LmPK inh: inactive; Cycloheximide cs: 45; Shiga toxin inh: 85; Giardia FBPA inh: inactive; NS1 function inh: inactive

How did COc1cc([N+](=O)[O-])ccc1NC(=S)NC(=O)CC(C)(C)C do in these assays?
LmPK inh: inactive; Cycloheximide cs: inactive; Shiga toxin inh: inactive; Giardia FBPA inh: inactive; NS1 function inh: inactive

What do the screens show for `Cc1ccc(C(=O)NC(=S)Nc2ccc(-c3ccc(CO)o3)cc2)cc1`?
LmPK inh: inactive[11.5 µM]; Cycloheximide cs: inactive; Shiga toxin inh: inactive; Giardia FBPA inh: inactive

How did CC/C(=N\NC(=O)c1c(C)nc2ccccn12)c1ccccc1 do in these assays?
LmPK inh: inactive; Cycloheximide cs: inactive; Shiga toxin inh: inactive; Giardia FBPA inh: inactive; NS1 function inh: inactive

Results for COc1ccccc1CNCC(=O)NCc1ccc(C)cc1 ?
LmPK inh: inactive; Cycloheximide cs: inactive; Shiga toxin inh: inactive; Giardia FBPA inh: inconclusive; NS1 function inh: inactive

What do the screens show for `COc1ccc(CNC(=O)Nc2ccccc2)cc1`?
LmPK inh: inactive; Cycloheximide cs: 45; Shiga toxin inh: 65; Giardia FBPA inh: inactive; NS1 function inh: inactive

What do the screens show for `CCOC(=O)c1c(N)sc(C(=O)Nc2ccccc2F)c1C`?
LmPK inh: inactive; Cycloheximide cs: 37; Shiga toxin inh: inactive; Giardia FBPA inh: inactive; NS1 function inh: inactive

How did O=C(c1cc(-c2ccc(Br)cc2)on1)N1CCOCC1 do in these assays?
LmPK inh: inactive; Cycloheximide cs: 21; Shiga toxin inh: 59; Giardia FBPA inh: inactive; NS1 function inh: inactive

Results for CC1CC2C3CCC4=CC(=O)C=C[C@@]4(C)[C@]3(F)C(O)C[C@]2(C)[C@]1(O)C(=O)COP(=O)(O)O (some centres undefined) ?
Giardia FBPA inh: inactive

How did Fc1ccc2nc(C3CCN(Cc4nc(CC5CC5)no4)CC3)[nH]c2c1 do in these assays?
LmPK inh: inactive; Cycloheximide cs: 15; Shiga toxin inh: inactive; Giardia FBPA inh: inactive; NS1 function inh: inactive

How did O=C(COc1ccc(Br)cc1Cl)NC(=O)NCc1ccccc1 do in these assays?
LmPK inh: inactive; Cycloheximide cs: inactive; Shiga toxin inh: inactive; Giardia FBPA inh: inactive; NS1 function inh: inactive

Results for C/C(=N\OC(=O)c1ccc(Cl)cc1)c1sc(-c2ccccc2)nc1C ?
LmPK inh: inactive; Cycloheximide cs: inactive; Shiga toxin inh: inactive; Giardia FBPA inh: inactive; NS1 function inh: inactive

What do the screens show for `CCCCOC(=O)Nc1ccc(S(=O)(=O)Nc2onc(C)c2C)cc1`?
LmPK inh: inactive; Cycloheximide cs: inactive; Shiga toxin inh: inactive; Giardia FBPA inh: inactive; NS1 function inh: inactive

Results for O=C1/C(=C\c2cccs2)Sc2ccc3ccccc3c21 ?
LmPK inh: inactive; Cycloheximide cs: 48; Shiga toxin inh: 84; Giardia FBPA inh: inactive; NS1 function inh: inactive

What do the screens show for `O=C(COc1ccccc1)N=C1SC2CS(=O)(=O)CC2N1c1ccc(F)cc1F` (centres undefined)?
LmPK inh: inactive; Cycloheximide cs: inactive; Shiga toxin inh: inactive; Giardia FBPA inh: inactive; NS1 function inh: inactive

Results for O=C(O)c1cccc(N=NN2CCOCC2)c1 ?
LmPK inh: inactive; Cycloheximide cs: 18; Shiga toxin inh: inactive; Giardia FBPA inh: inactive; NS1 function inh: inactive

Results for Cc1nn(-c2ccccc2)c(Cl)c1/C=N/NC(=O)c1ccc(CNc2ccccc2)o1 ?
LmPK inh: inactive; Cycloheximide cs: 25; Shiga toxin inh: 44; Giardia FBPA inh: inactive; NS1 function inh: inactive

What do the screens show for `COc1ccc(OC)c(C=Nc2ccccc2-c2nc3ccccc3[nH]2)c1`?
LmPK inh: inactive; Cycloheximide cs: 27; Shiga toxin inh: 45; Giardia FBPA inh: inactive; NS1 function inh: inactive
